40 compounds from PubChem BioAssay (NCI) can be followed below.

This is part of a sample that, as a whole, favours compounds with a hit. Of some 83,000 tested, about 20% had one in any assay.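 Interpretation: 100, growth as untreated; towards 0, rising growth inhibition; 0, no net growth; 0 to -100, cell death. Compounds scoring below 10 were considered active.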 A number with no mark means an inactive call. Calls of active or inactive are those of the source.

For this assay, the system named is SK-MEL-2 melanoma. Briefly: NCI-60 one-dose screen, 48 h (100 = growth as untreated, 0 = no growth, -100 = all killed). The note with it: 10 µM unless noted.
With `O=C1C(Cl)=C(NCCCCCCNC2=C(Cl)C(=O)c3ccccc3C2=O)C(=O)c2ccccc21`, the growth was 84.5%.
The same measure for `CCCC/C=C/[C@@H]1C[C@H]1CCO`: 98.7%.
The same measure for `C=C(C)[C@@H]1CC[C@]2(CO)CC[C@]3(C)[C@H](CC[C@@H]4[C@@]5(C)CC[C@H](NCO)C(C)(C)[C@@H]5CC[C@]43C)[C@@H]12`: -60.9% (active); for `Cc1cccc(/C=C/c2c(C(=O)/C=C/c3ccccc3)c(C)nc3ccccc23)c1`: -60.8% (active).
The same measure for `Cc1ccc(-c2nc(N3CCCNCC3)c3oc(-c4ccc(C)cc4)nc3n2)cc1`: 105%; for `Cc1sc2nc(NCCc3c[nH]c4ccc(Cl)cc34)[nH]c(=O)c2c1C`: 78.5%; for `COc1ccc(OC)c(Nc2nnc(-c3ccc(O)c(OC)c3)o2)c1`: 96.3%.
With `COc1ccccc1NC(=O)N=Nc1c(O)[nH]c2ccccc12`, the growth was 100%.
On to `Nc1nc2ccccc2c2c1S(=O)(=O)c1ccc(Cl)cc1C2=O`, for which the growth was 42%.
The same measure for `Nc1n[nH]c2cccc(C#Cc3cccc(C(=O)Nc4cc(C(F)(F)F)cc(C(F)(F)F)c4)c3)c12`: 72.2%; for `CS(=O)(=O)Nc1cc(-c2ccc3ncnc(Nc4ccc5c(cnn5Cc5ccc(F)cc5)c4)c3c2)cnc1Cl`: 3.86% (active).
The same measure for `Fc1cc2c(cc1Cl)N(c1ncnc3ccc(-c4ccc5n[nH]nc5c4)cc13)CC2`: 89%.
The same measure for `CCN1C(=S)N(c2ccccc2)C2NC(=S)N(/N=C/C=C/c3ccccc3OC)C21` (stereo not given): 32.8%.
Turning to `O=c1c2cccc3c(N4CCCC4)ccc(c32)c2nc3ccccc3n12`, the growth is 113%.
With `OB1OCc2cc(/C=C/c3cccc(C(F)(F)F)c3)ccc21`, the growth was 60.2%.
The same measure for `O=C(/C=C/c1ccccc1)Nc1ncc(Cc2ccccc2Cl)s1`: 25.7%; for `CN(C)CCNC(=O)c1ccc(-c2nc3ccc4[nH]ncc4c3c3c2C2CCC3C2)cc1` (stereo not given): -5.51% (active).
The same measure for `COC12C=C/C(=C(/C(=O)OCc3ccncc3)C(=O)CCCCCCCCC3(OC)C=C/C(=C(/C(=O)OCc4ccncc4)C(=O)CCCCCCCC1)O3)O2`: -1.63% (active); for `O=C(/C=C/c1cccc(Cl)c1)c1cccc(OCCCOc2cccc(C(=O)/C=C/c3cccc(Cl)c3)c2)c1`: 116%.
The same measure for `CCn1c(SCC(=O)N/N=C(\C)c2ccc(Cl)cc2)nc2c1c(=O)n(C)c(=O)n2C`: 116%; for `Cc1ccc(C[P+](c2ccccc2)(c2ccccc2)c2ccccc2)cc1`: -4.59% (active).
`Clc1ccc2c(NC3CCC(N4CCOCC4)CC3)ccnc2c1` (stereo not given): the growth was 113%.
For `Cc1ccc(C2=Nc3c(N)ncnc3NC(c3cccc(Nc4ccnc5cc(C(F)(F)F)ccc45)c3)C2)cc1` (stereo not given), the growth is -11.1% (active).
`COc1ccc(-c2noc(C(=O)O)c2-c2cc(OC)c(OC)c(OC)c2)cc1`: the growth is 13.8%.
The same measure for `CCOC(=O)c1nn(-c2ccc(S(N)(=O)=O)cc2)c2nc(C)cc(=O)n12`: 109%; for `CCSC(SCC)c1ccc(Cl)cc1`: 116%; for `CSc1nc2ccccc2cc1/C=C1/C=C(c2ccccc2)NC1=O`: 81%.
`COC1/C=C/OC2(C)Oc3c(C)c(O)c4c(O)c(c(/C=N/Nc5ccc([N+](=O)[O-])cc5[N+](=O)[O-])c(O)c4c3C2=O)NC(=O)C(C)=C/C=C/C(C)C(O)C(C)C(O)C(C)C(OC(C)=O)C1C` (stereo not given): the growth was 30.5%.
The same measure for `O=C1C(Cl)=C(Nc2ccc(S(=O)(=O)N3CCOCC3)cc2)C(=O)c2ccccc21`: 108%; for `c1csc(-c2ccc(CNc3c4ccccc4nc4ccccc34)cc2)c1`: 80.8%; for `Nc1ncc(-c2ccc3ncnc(Nc4cccc(Cl)c4)c3c2)cn1`: 50.1%.
The same measure for `CCOC(=O)C#Cc1c(C(=O)OCC)nnn1Cc1ccc([N+](=O)[O-])cc1`: 109%; for `O=C(CSc1nc2ccc([N+](=O)[O-])cc2[nH]1)Nc1ccc([N+](=O)[O-])cc1`: -5.26% (active); for `CC(C)(Sc1cc(C(C)(C)C)c(OC(=O)CCCC(=O)O)c(C(C)(C)C)c1)Sc1cc(C(C)(C)C)c(OC(=O)CCCC(=O)O)c(C(C)(C)C)c1`: 55.2%.
The same measure for `O=C(N(c1ccccc1)c1ccccc1)n1cc(I)c2nc(Cl)nc(Cl)c21`: 70.5%.
Consider `NC(=O)CSc1oc(-c2ccccc2)nc1S(=O)(=O)c1ccc(Br)cc1`, for which the growth was 99.2%.
The same measure for `COc1ccc(/C=C/C(=O)c2cc3c(N)c(C(=O)Nc4cccc5ccccc45)sc3nc2C)cc1`: 70.9%; for `Nc1ncnc2c1c(-c1cccc(Cl)c1)nn2CC(=O)N1CCOCC1`: 106%.
The same measure for `CC(=O)O[C@H]1CC2CCC3C(CC[C@@]4(C)C3C[C@H]([N+]3(C)CCCCC3)[C@@H]4OC(C)=O)[C@@]2(C)C[C@@H]1N1CCCCC1` (stereo not given in full): 111%; for `c1ccc(Cn2cc3c(c2)-c2oncc2CC3)cc1`: 53.9%.
